Test results reported in PubChem BioAssay (NCI).
About 79,000 compounds went through this panel and 15% of them were active in at least one assay; those are over-represented in the sample as a whole. The source made the active and inactive calls. Cut-off read from the data, not from the text of the source: active = growth inhibition above about 70%; inactive = the rest.

Assay: NCI Yeast Anticancer Drug Screen. Data for the CLN2oe strain (AID 163);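 note: 0% = growth of vehicle-only control cultures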
Conditions: S. cerevisiae CLN2oe strain, at 1.2 µM, hits give high values
In short: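 Cells of an engineered yeast line with disturbed cell-cycle regulation are treated with compound. Inhibition of growth is then calculated relative to the vehicle-treated reference.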

Compound | growth inhibition
Cc1cccc2c(C(O)CBr)cc(-c3ccc(Cl)cc3)nc12 (stereo not given) | -2% (inactive)
CN(C)C[C@H]1CC[C@@H](CN(C)C)C1=O | -4% (inactive)
CC1=C(SCCO)C(=O)c2ccccc2C1=O | 0% (inactive)
COC(=O)CCNc1c2ccccc2nc2cccc([N+](=O)[O-])c12 | 7% (inactive)
CC(/C=C/c1ccc2c(c1)OCO2)[N+](=O)[O-] (stereo not given) | -1% (inactive)
COC(=O)C1=C(C)NC(C)=C(C(=O)OCCCN2CCC(c3ccccc3)(c3ccccc3)CC2)C1c1cccc([N+](=O)[O-])c1 (stereo not given) | -3% (inactive)
CCOC(=O)c1cnc2c(C(F)(F)F)cccc2c1N=[N+]=[N-] | -1% (inactive)
O=[N+]([O-])c1cc2no[n+]([O-])c2cc1N1CCCCC1 | 27% (inactive)
COC(=O)c1ccc(NCC2=CC(=O)C=CC2=O)cc1O | 8% (inactive)
CCCCCCCCNC(=O)C1=C(C)NC(C)=C(C(=O)NCCCCCCCC)C1 | 4% (inactive)
S=C(Nc1ccc(Cl)c(Cl)c1)SCc1ccc2c(c1)OCO2 | -4% (inactive)
O=S(=O)(CCCl)c1ccccc1Cl | -5% (inactive)
Nc1ccccc1CC(O)C(=O)O (stereo not given) | 5% (inactive)
CN(C)c1ccc(Sc2ccc3nc(N)nc(N)c3c2)cc1 | 17% (inactive)
CC(C)C1=CCC2C(=C1)CCC1C(C)(C(=O)O)CCCC21C (stereo not given) (tested in a mixture with another compound) | -2% (inactive)
Cc1ccc(S(=O)(=O)Oc2cc(Cl)c(Cl)cc2Cl)cc1 | -2% (inactive)
CSC(=S)Nc1cc(C)ccn1 | 20% (inactive)
CC(C)c1cc(C(C)C)c(O)c(C([O-])[O-])c1.CC(C)c1cc(C(C)C)c(O)c(C([O-])[O-])c1.CC(C)c1cc(C(C)C)c(O)c(C([OH2+])[OH2+])c1.CC(C)c1cc(C(C)C)c(O)c(C([OH2+])[OH2+])c1.[Cu+2].[Cu+2].[OH3+].[OH3+] | 3% (inactive)
Cc1cc(I)ccc1N | -10% (inactive)
CC(Br)C(=O)c1ccc2cc(Br)c3ccccc3c2c1 (stereo not given) | -4% (inactive)

Compound | growth inhibition
O=C(Nc1ccccc1)OCCc1ccc(Cl)c(Cl)c1 | -8% (inactive)
O=Cc1cccc2ccc3ccccc3c12 | -1% (inactive)
O=[N+]([O-])CC(SCc1ccccc1)c1ccc2c(c1)OCO2 (stereo not given) | 3% (inactive)
CC1(Cl)CC(O)C2(CC1Br)C1(C)OC1C1OC1(Br)C2(C)C (stereo not given) | 2% (inactive)
Cc1cc(O)cc(O)c1N=Nc1ccc([N+](=O)[O-])cc1 | 24% (inactive)
CCCCCCCCCCCCCC[N+](C)(CC(=O)[O-])Cc1ccccc1 (stereo not given) | 5% (inactive)
CC1=NN(c2cccc(Cl)c2)C(=O)C1 | -26% (inactive)
CC(=O)OCc1ccc(O)c(C=O)c1 | -5% (inactive)
Cc1ccc2ccc3cccc4ccc1c2c34 | -7% (inactive)
Cc1nc(-[n+]2nc(-c3ccncc3)nn2-c2ccccc2)sc1C | -4% (inactive)
C(CCSC1=NCCN1)CSC1=NCCN1 (tested in a mixture with another compound) | -5% (inactive)
CCCCCCCCCCC(=O)Cl | -4% (inactive)
COC1C=COC2(C)Oc3c(C)c(O)c4c(c3C2=O)/C(=N/C2CCC(O)OC2C)C=C(NC(=O)/C(C)=C\C(=O)C2CC2C(O)C(C)C(O)C(C)C(OC(C)=O)C1C)C4=O (stereo not given) | -11% (inactive)
S=c1[nH]nc(Nc2ccc(Cl)cc2)s1 | -7% (inactive)
O=C1CSC(/C=C/c2ccccc2)N1c1ccc(-c2ccc(-n3c(-c4ccccc4)nc4ccccc4c3=O)cc2)cc1 (stereo not given) | 2% (inactive)
O=C1C=CC(=O)N1c1ccc2c(c1)Cc1cc(NC(=O)C(F)(F)F)ccc1-2 | 2% (inactive)
Brc1ccc(-c2cc3c(cc2C2SCCS2)OCO3)cc1 | -18% (inactive)
Oc1ccc2ccccc2c1C(c1ccc(Cl)cc1)c1c(O)ccc2ccccc12 | 0% (inactive)
C[CH2][Sn]([CH2]C)([O]C(=O)C(OC(C)=O)c1ccccc1)[O]C(=O)C(OC(C)=O)c1ccccc1 (stereo not given) | -15% (inactive)
Cc1ccc2ccc(O)cc2c1 | -10% (inactive)

Same assay, conditions: S. cerevisiae CLN2oe strain, at 3.7 µM, hits give high values

Compound | growth inhibition
Cc1cccc2c(C(O)CBr)cc(-c3ccc(Cl)cc3)nc12 (stereo not given) | -3% (inactive)
CN(C)C[C@H]1CC[C@@H](CN(C)C)C1=O | 0% (inactive)
CC1=C(SCCO)C(=O)c2ccccc2C1=O | -5% (inactive)
COC(=O)CCNc1c2ccccc2nc2cccc([N+](=O)[O-])c12 | 50% (inactive)
CC(/C=C/c1ccc2c(c1)OCO2)[N+](=O)[O-] (stereo not given) | 37% (inactive)
COC(=O)C1=C(C)NC(C)=C(C(=O)OCCCN2CCC(c3ccccc3)(c3ccccc3)CC2)C1c1cccc([N+](=O)[O-])c1 (stereo not given) | 21% (inactive)
CCOC(=O)c1cnc2c(C(F)(F)F)cccc2c1N=[N+]=[N-] | -1% (inactive)
O=[N+]([O-])c1cc2no[n+]([O-])c2cc1N1CCCCC1 | 60% (inactive)
COC(=O)c1ccc(NCC2=CC(=O)C=CC2=O)cc1O | 33% (inactive)
CCCCCCCCNC(=O)C1=C(C)NC(C)=C(C(=O)NCCCCCCCC)C1 | 2% (inactive)
S=C(Nc1ccc(Cl)c(Cl)c1)SCc1ccc2c(c1)OCO2 | -13% (inactive)
O=S(=O)(CCCl)c1ccccc1Cl | -2% (inactive)
Nc1ccccc1CC(O)C(=O)O (stereo not given) | 9% (inactive)
CN(C)c1ccc(Sc2ccc3nc(N)nc(N)c3c2)cc1 | 8% (inactive)
CC(C)C1=CCC2C(=C1)CCC1C(C)(C(=O)O)CCCC21C (stereo not given) (tested in a mixture with another compound) | 6% (inactive)
Cc1ccc(S(=O)(=O)Oc2cc(Cl)c(Cl)cc2Cl)cc1 | -6% (inactive)
CSC(=S)Nc1cc(C)ccn1 | 3% (inactive)
CC(C)c1cc(C(C)C)c(O)c(C([O-])[O-])c1.CC(C)c1cc(C(C)C)c(O)c(C([O-])[O-])c1.CC(C)c1cc(C(C)C)c(O)c(C([OH2+])[OH2+])c1.CC(C)c1cc(C(C)C)c(O)c(C([OH2+])[OH2+])c1.[Cu+2].[Cu+2].[OH3+].[OH3+] | 9% (inactive)
Cc1cc(I)ccc1N | -15% (inactive)
CC(Br)C(=O)c1ccc2cc(Br)c3ccccc3c2c1 (stereo not given) | -2% (inactive)

Compound | growth inhibition
O=C(Nc1ccccc1)OCCc1ccc(Cl)c(Cl)c1 | -4% (inactive)
O=Cc1cccc2ccc3ccccc3c12 | 0% (inactive)
O=[N+]([O-])CC(SCc1ccccc1)c1ccc2c(c1)OCO2 (stereo not given) | 5% (inactive)
CC1(Cl)CC(O)C2(CC1Br)C1(C)OC1C1OC1(Br)C2(C)C (stereo not given) | 3% (inactive)
Cc1cc(O)cc(O)c1N=Nc1ccc([N+](=O)[O-])cc1 | 22% (inactive)
CCCCCCCCCCCCCC[N+](C)(CC(=O)[O-])Cc1ccccc1 (stereo not given) | 19% (inactive)
CC1=NN(c2cccc(Cl)c2)C(=O)C1 | -4% (inactive)
CC(=O)OCc1ccc(O)c(C=O)c1 | 1% (inactive)
Cc1ccc2ccc3cccc4ccc1c2c34 | -2% (inactive)
Cc1nc(-[n+]2nc(-c3ccncc3)nn2-c2ccccc2)sc1C | -3% (inactive)
C(CCSC1=NCCN1)CSC1=NCCN1 (tested in a mixture with another compound) | 6% (inactive)
CCCCCCCCCCC(=O)Cl | -9% (inactive)
COC1C=COC2(C)Oc3c(C)c(O)c4c(c3C2=O)/C(=N/C2CCC(O)OC2C)C=C(NC(=O)/C(C)=C\C(=O)C2CC2C(O)C(C)C(O)C(C)C(OC(C)=O)C1C)C4=O (stereo not given) | -11% (inactive)
S=c1[nH]nc(Nc2ccc(Cl)cc2)s1 | -7% (inactive)
O=C1CSC(/C=C/c2ccccc2)N1c1ccc(-c2ccc(-n3c(-c4ccccc4)nc4ccccc4c3=O)cc2)cc1 (stereo not given) | -1% (inactive)
O=C1C=CC(=O)N1c1ccc2c(c1)Cc1cc(NC(=O)C(F)(F)F)ccc1-2 | 11% (inactive)
Brc1ccc(-c2cc3c(cc2C2SCCS2)OCO3)cc1 | -25% (inactive)
Oc1ccc2ccccc2c1C(c1ccc(Cl)cc1)c1c(O)ccc2ccccc12 | 5% (inactive)
C[CH2][Sn]([CH2]C)([O]C(=O)C(OC(C)=O)c1ccccc1)[O]C(=O)C(OC(C)=O)c1ccccc1 (stereo not given) | -3% (inactive)
Cc1ccc2ccc(O)cc2c1 | -13% (inactive)
